Hit rate of the full screen: of about 5,500 compounds, about 2,000 (36%) were called active. Another 18% or so got no clear call; they are omitted. Rule as the data show it: active = normalized growth mostly below about 0.91 (no sharp cut-off); inconclusive = no clear call, values can overlap the other calls; inactive = mostly above about 0.92. The list shows a part of the results.
Test: chemical genetic growth profiling, strain panel (AID 1159580);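 also: tested at 20 µM; growth read once vehicle control cultures reached saturation at 30 °C; 1 = growth at the plate median or of vehicle wells; lower values mean less growth of the strain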
Settings: growth OD

Measured: normalized growth

COc1ccc2c(c1)OC1(O)COc3cc(OC)c(OC)cc3C1=C2 (configuration not stated)
active: S. cerevisiae deletion strains, locus YNL307C, strain MCK1, hits give low values 0.848
inactive: S. cerevisiae deletion strains, locus YJR075W, strain HOC1, hits give low values 0.956 | S. cerevisiae deletion strains, locus YKL009W, strain mrt4, hits give low values 0.965 | S. cerevisiae deletion strains, locus YKL068W, hits give low values 0.99 | S. cerevisiae deletion strains, locus YKL085W, strain MDH1 (second series), hits give low values 0.98 | S. cerevisiae deletion strains, locus YKL085W, strain MDH1, hits give low values 0.98 | S. cerevisiae deletion strains, locus YKL160W, strain elf1, hits give low values 1 | S. cerevisiae deletion strains, locus YKL190W, strain CNB1, hits give low values 1.01 | S. cerevisiae deletion strains, locus YKR001C, strain vps1, hits give low values 0.949 | S. cerevisiae deletion strains, locus YKR026C, strain gcn3, hits give low values 0.974 | S. cerevisiae deletion strains, locus YKR091W, strain srl3, hits give low values 0.979 | S. cerevisiae deletion strains, locus YLL001W, strain dnm1, hits give low values 0.944 | S. cerevisiae deletion strains, locus YLL026W, hits give low values 0.985 | S. cerevisiae deletion strains, locus YLL041C, strain sdh2, hits give low values 0.987 | S. cerevisiae deletion strains, locus YLR027C, strain aat2, hits give low values 0.985 | S. cerevisiae deletion strains, locus YLR039C, strain RIC1, hits give low values 0.974 | S. cerevisiae deletion strains, locus YLR058C, strain SHM2, hits give low values 1 | S. cerevisiae deletion strains, locus YLR102C, strain apc9, hits give low values 0.99 | S. cerevisiae deletion strains, locus YLR113W, strain HOG1, hits give low values 0.939 | S. cerevisiae deletion strains, locus YLR221C, strain rsa3, hits give low values 0.96 | S. cerevisiae deletion strains, locus YLR258W, strain gsy2, hits give low values 0.986 | S. cerevisiae deletion strains, locus YLR262C, strain YPT6 (second series), hits give low values 0.926 | S. cerevisiae deletion strains, locus YLR262C, strain YPT6, hits give low values 0.961 | S. cerevisiae deletion strains, locus YLR268W, strain sec22, hits give low values 0.96 | S. cerevisiae deletion strains, locus YLR320W, strain mms22, hits give low values 0.925 | S. cerevisiae deletion strains, locus YLR330W, strain CHS5, hits give low values 0.997 | S. cerevisiae deletion strains, locus YLR342W, strain FKS1 (second series), hits give low values 0.91 | S. cerevisiae deletion strains, locus YLR342W, strain FKS1, hits give low values 0.976 | S. cerevisiae deletion strains, locus YLR357W, strain rsc2, hits give low values 0.983 | S. cerevisiae deletion strains, locus YLR370C, strain arc18, hits give low values 0.985 | S. cerevisiae deletion strains, locus YLR371W, strain rom2, hits give low values 0.99 | S. cerevisiae deletion strains, locus YLR384C, strain iki3, hits give low values 0.985 | S. cerevisiae deletion strains, locus YLR418C, strain cdc73, hits give low values 0.955 | S. cerevisiae deletion strains, locus YML016C, strain PPZ1, hits give low values 1.01 | S. cerevisiae deletion strains, locus YML032C, strain rad52, hits give low values 0.957 | S. cerevisiae deletion strains, locus YML120C, strain ndi1, hits give low values 0.989 | S. cerevisiae deletion strains, locus YML124C, strain tub3, hits give low values 0.986 | S. cerevisiae deletion strains, locus YMR058W, strain fet3, hits give low values 0.978 | S. cerevisiae deletion strains, locus YMR078C, strain ctf18, hits give low values 0.98 | S. cerevisiae deletion strains, locus YMR125W, strain sto1, hits give low values 0.985 | S. cerevisiae deletion strains, locus YMR129W, hits give low values 0.977 | S. cerevisiae deletion strains, locus YMR205C, strain PFK2, hits give low values 0.954 | S. cerevisiae deletion strains, locus YMR223W, strain ubp8, hits give low values 0.951 | S. cerevisiae deletion strains, locus YMR231W, strain pep5, hits give low values 0.983 | S. cerevisiae deletion strains, locus YMR263W, strain SAP30, hits give low values 1.01 | S. cerevisiae deletion strains, locus YMR307W, strain GAS1, hits give low values 0.984 | S. cerevisiae deletion strains, locus YNL067W, strain RPL9B, hits give low values 0.998 | S. cerevisiae deletion strains, locus YNL071W, strain lat1, hits give low values 0.945 | S. cerevisiae deletion strains, locus YNL128W, strain TEP1, hits give low values 1.02 | S. cerevisiae deletion strains, locus YNL153C, strain GIM3, hits give low values 1.03 | S. cerevisiae deletion strains, locus YNL183C, strain NPR1, hits give low values 0.892 | S. cerevisiae deletion strains, locus YNL209W, strain ssb2, hits give low values 0.993 | S. cerevisiae deletion strains, locus YNL233W, strain BNI4, hits give low values 0.971 | S. cerevisiae deletion strains, locus YNL248C, strain rpa49, hits give low values 0.996 | S. cerevisiae deletion strains, locus YNL250W, strain rad50, hits give low values 0.998 | S. cerevisiae deletion strains, locus YNL271C, strain bni1, hits give low values 0.98 | S. cerevisiae deletion strains, locus YNL298W, strain CLA4, hits give low values 0.98 | S. cerevisiae deletion strains, locus YNL322C, strain KRE1 (second series), hits give low values 0.991 | S. cerevisiae deletion strains, locus YNL322C, strain KRE1, hits give low values 1 | S. cerevisiae deletion strains, locus YNR049C, strain mso1, hits give low values 0.992 | S. cerevisiae deletion strains, locus YNR052C, strain pop2, hits give low values 0.98 | S. cerevisiae deletion strains, locus YOL006C, strain TOP1, hits give low values 0.945 | S. cerevisiae deletion strains, locus YOL012C, strain htz1 0.969 | S. cerevisiae deletion strains, locus YOL147C, strain pex11, hits give low values 0.986 | S. cerevisiae deletion strains, locus YOR001W, strain rrp6, hits give low values 0.915 | S. cerevisiae deletion strains, locus YOR061W, strain CKA2, hits give low values 1.01 | S. cerevisiae deletion strains, locus YOR069W, strain VPS5, hits give low values 1.01 | S. cerevisiae deletion strains, locus YOR070C, strain gyp1, hits give low values 0.985 | S. cerevisiae deletion strains, locus YOR080W, strain dia2, hits give low values 0.97 | S. cerevisiae deletion strains, locus YOR083W, strain WHI5, hits give low values 0.982 | S. cerevisiae deletion strains, locus YOR106W, strain vam3, hits give low values 0.995 | S. cerevisiae deletion strains, locus YOR136W, strain idh2, hits give low values 0.975 | S. cerevisiae deletion strains, locus YOR144C, strain elg1, hits give low values 0.987 | S. cerevisiae deletion strains, locus YOR184W, strain ser1, hits give low values 0.899 | S. cerevisiae deletion strains, locus YOR231W, strain MKK1, hits give low values 0.92 | S. cerevisiae deletion strains, locus YOR265W, strain rbl2, hits give low values 0.982 | S. cerevisiae deletion strains, locus YOR270C, strain vph1, hits give low values 0.904 | S. cerevisiae deletion strains, locus YOR290C, strain snf2, hits give low values 0.998 | S. cerevisiae deletion strains, locus YOR316C, strain cot1, hits give low values 0.996 | S. cerevisiae deletion strains, locus YPL051W, strain arl3, hits give low values 0.949 | S. cerevisiae deletion strains, locus YPL055C, strain LGE1, hits give low values 1.02 | S. cerevisiae deletion strains, locus YPL078C, strain atp4, hits give low values 0.999 | S. cerevisiae deletion strains, locus YPL106C, strain sse1, hits give low values 0.991 | S. cerevisiae deletion strains, locus YPL240C, strain hsp82, hits give low values 0.988 | S. cerevisiae deletion strains, locus YPL241C, strain CIN2, hits give low values 1 | S. cerevisiae deletion strains, locus YPL256C, strain CLN2, hits give low values 0.902 | S. cerevisiae deletion strains, locus YPR119W, strain clb2, hits give low values 0.983 | S. cerevisiae deletion strains, locus YPR141C, strain kar3, hits give low values 0.994 | S. cerevisiae deletion strains, locus YPR163C, strain tif3, hits give low values 0.983 | S. cerevisiae deletion strains, locus YPR167C, strain met16, hits give low values 0.984 | S. cerevisiae deletion strains, strain wtn01, hits give low values 0.981 | S. cerevisiae strains, strain wild type, hits give low values 0.987

Reference: PubChem BioAssay AID1159580 (chemical genetic matrix, 2015)
